From the supplement of paper PMC4466236
Over roughly 33,000 sequences, “E-score (dimensionless, -0.5 to 0.5)” has its median near -0.058; the highest 2% begin near 0.35. Only a selection was taken, and the highest values are over-represented in it overall.

What follows are sequences tested on MvaT (assay: PBM 8-mer E-score (mean of HK and ME arrays) (E-score (dimensionless, -0.5 to 0.5)); higher = stronger relative binding preference).
Experimental: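 Protein binding microarray: GST-tagged full-length MvaT (P. aeruginosa PAO1) bound to two universal double-stranded 60-mer arrays (ME and HK), each with a constant 25-mer primer and a variable 35-mer region covering all 8-mers. The 8-mer E-score (rank-based, range -0.5 to 0.5, >0.45 = specific binding) is the mean of the two arrays.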

Sequence	PBM 8-mer E-score
ATATAATG	0.402
CGGGAAAG	-0.177
GATAATTA	0.419
ATAACAAT	0.355
TGTGCCAA	-0.0753
AGGAGGAA	-0.174
TAAGCCTA	-0.0915
AAGTTAAA	0.411
ACACTTGC	-0.00708
CTACCGCA	-0.134
AATTGAGA	0.0559
GAACAATA	0.267
CGTAATAA	0.398
AATTTATC	0.276
ATTTATAA	0.459
CATATACA	0.275
GACTATTA	0.305
CAATATCC	0.127
AATTTACA	0.269
GATTAACC	0.0145
CCACGGTC	-0.022
CGTTGACC	-0.113
TATTAGGA	0.247
ATGAATAA	0.368

Sequence	PBM 8-mer E-score
AAGAAACT	0.186
TGGTTGAA	-0.0872
ACTAGTTA	0.345
GCAACGCA	-0.168
ATAAAATC	0.193
AGGACGTA	-0.138
AAATACAT	0.33
ATGATCGG	-0.174
AATTTAAA	0.443
CTTACGCA	-0.158
AACAATTA	0.391
AAATTAAG	0.361
AGGCTAAG	-0.0142
ATTTTATG	0.234
AACTCGTC	0.0126
TAGTCGGA	-0.0242
ACATAATG	0.302
AAGATATC	0.26
AACTTTTA	0.34
ATTCTTGA	0.0466
CAACACCA	0.0286
ATATATCC	0.38
TGCTTTAA	0.094
ATACAAAG	0.27

Sequence	PBM 8-mer E-score
GAGTTAAA	0.25
ATCTTATA	0.238
GACCGAAA	-0.0789
AGGCCTAC	-0.133
AATATAAC	0.42
CTCTAATA	0.364
ACCCGTCG	-0.0362
GTATAACA	0.3
TATTTACA	0.374
ACTAATTC	0.227
AGTGATCG	-0.118
GTATTCTA	0.112
ACTTAATA	0.4
AAACTTTA	0.357
TTCATAAA	0.238
CTAAGTCA	-0.101
GAGTTCAA	0.174
TAAAATTA	0.288
AGGCTTAG	-0.104
AAAACCGC	0.058
ATCGGCGC	-0.104
ATATATGC	0.424
TGCAAACA	0.106
ATATAAAG	0.382

Sequence	PBM 8-mer E-score
ACGCGTCG	-0.0515
AACCTGGA	-0.275
CACTTTAA	0.274
GGATACGA	0.0766
AACTACCA	0.17
CATTATCC	0.235
CAGTTATG	0.189
ATACATAA	0.336
AATTAAGA	0.277
GCACCGCC	-0.175
ACCTGCAC	-0.11
AATAAAGG	0.228
ATAAAAAC	0.274
AAGTAGGT	0.0927
AGTTTAAG	0.257
GAAGTTGA	0.0448
AGCTGCAC	-0.122
GGCTCACC	-0.247
AACATATA	0.419
AAGAGAAT	0.126
AACTTATT	0.398
GATTTTTA	0.133
